About 100 (0.17%) of roughly 58,000 compounds were called active. Rule as the data show it: active = inhibition above about 45%; inactive = the rest. Only a selection was taken, and actives are over-represented in it overall. Where a SMILES comes first, the peptide text is derived from it. The star is where a group is joined. Bz = O=C(c1ccccc1)*
Target: Procathepsin L (Homo sapiens) (UniProt P07711)
Test: blockers of CTSL protease activity – biochemical (AID 460);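 also: 0% = enzyme with no compound and 100% = no enzyme blank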
Conditions: purified cathepsin L, fluorogenic substrate, fluorescence; stronger effect = higher value;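 tested at 10 µM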

Chain of Procathepsin L (Homo sapiens) (P07711 114-288 limits assumed): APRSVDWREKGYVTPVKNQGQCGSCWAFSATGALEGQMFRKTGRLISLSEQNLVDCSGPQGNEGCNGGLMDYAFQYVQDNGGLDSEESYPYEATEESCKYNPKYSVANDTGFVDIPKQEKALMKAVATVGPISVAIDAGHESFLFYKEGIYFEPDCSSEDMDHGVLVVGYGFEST
Chain of Procathepsin L (Homo sapiens) (P07711 292-333 limits assumed): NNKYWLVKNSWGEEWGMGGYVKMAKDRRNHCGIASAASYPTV

inhibition, active:
CN(C(=O)C1CCOC1)c1nnc(-c2cccnc2)s1 (stereo not given) 49.5%
Clc1ccccc1CSc1nnc(-c2ccco2)c(-c2ccco2)n1 49.7%

inhibition, inactive:
Cn1c(=O)c(C(=O)Nc2ncccn2)c(O)c2ccccc21 -15.3%
Cc1nnc(NC(=O)CSc2nccn2-c2cccc(C)c2C)s1 3.56%
C=CCc1cccc2cc(C(=O)OCC)c(=O)oc12 5.84%
CCCCC(CC)C(=O)Nc1ccc(Cl)cn1 (stereo not given) 1.2%
CC(=O)N1CC2(C)CN(C(C)=O)CC(C)(C1)C2=O -7.32%
Cc1c(C(=O)N2CC(C)OC(C)C2)sc2nc(-c3ccccc3)cn12 (stereo not given) 23%
COc1ccc(S(=O)(=O)Nc2ccc3c(c2)OCO3)cc1Cl 3.1%
Cc1nc(-c2ccc(NC(=O)c3cccs3)cc2)cs1 6.73%
CC(=O)Oc1cc2c(C(=O)NCCN3CCOCC3)c(C)oc2c2ccccc12 -9.79%
C=CCn1c(COc2ccccc2F)nnc1SCC(=O)N1CC(=O)Nc2ccccc21 2.58%
CC(=O)N1C(=O)C2(Nc3ccccc3N2)c2ccccc21 1.65%
COc1ccc(Br)cc1/C=N/n1c(C)nnc1C 12.8%
COc1ccc(CCNc2ncnc3nc[nH]c23)cc1OC -2.05%
Cc1nc2ccc(NC(=O)N3CCC(c4ccccc4)C3)cc2nc1C (stereo not given) -130%
OC1CN=C2Sc3ccccc3N2C1 (stereo not given) -0.84%
CN(CCCC(=O)Nc1nccs1)S(=O)(=O)c1ccc(Cl)cc1 -4.71%
COC(=O)C(C)C1Sc2ccccc2NC1=O (stereo not given) -1.59%
c1ccc(-c2cn3cccnc3n2)cc1 -283%
COCc1cc(C)nc(SCC(=O)Nc2cccc(C)c2)c1C#N 10.9%
COc1ccc(-c2nc(CS(=O)CC(=O)NCc3ccccn3)c(C)o2)cc1 (stereo not given) 32.3%
CCOC(=O)C(CCOc1cccc(CC)c1)C(=O)OCC 20.3%
Fc1c(F)c(C(F)(F)F)c(F)c(F)c1N1CCN(c2ccc3nnc(C(F)(F)F)n3n2)CC1 -17%
COC(=O)c1ccc(CN(c2ccccc2OC)S(=O)(=O)c2cccs2)o1 14%
COc1ccc(C2CC(c3ccc(C)cc3)Nc3nc(N)nn32)cc1 (stereo not given) -0.09%
Cc1ccc(C(=O)Nc2ccc3c(c2)OCO3)cc1S(=O)(=O)N1CCCCC1 41.8%
CC1(C)Oc2ccc3ccc(=O)oc3c2/C(=C/NCCO)C1=O 14.3%
Cc1cccc(OCc2nnc(SCc3nc4cc(C(F)(F)F)ccc4c(=O)[nH]3)o2)c1 -0.3%
N#CNC1=NCN(CCc2ccccc2)CN1 17.9%
O=C(NC(Cc1ccccc1)C(=O)N1CCCC1C(=O)O)c1ccccc1 (stereo not drawn) (Bz-Phe-Pro-OH; configuration not given here) 17.6%
Cc1cccc(N2C(=O)SC(N(CC(=O)O)c3cccc(C)c3)C2=O)c1 (stereo not given) 18.4%
CCOc1ccc(C(=O)Nc2ccncc2)cc1 21.4%
O=c1cc(O)nc(SCc2ccccc2Cl)[nH]1 -2.97%
CCCC(C(=O)NCc1ccco1)N(C(=O)CNS(=O)(=O)c1ccccc1)C1CCCC1 (stereo not given) 10.1%
Cc1noc(C)c1C(=O)NC(C)c1ccc2c(c1)OCO2 (stereo not given) 19.1%
C=CCNC(=O)c1ccc(C)c(Br)c1 21.6%
Cc1cc(Cl)c(S(=O)(=O)NCCC(=O)O)cc1OCC(N)=O 4.48%
C=CCn1c(=N)n(CC(O)COc2ccc(OC)cc2)c2ccccc21 (stereo not given) 0.78%
CC(C)c1ccc(OCC(O)Cn2cnc3ccccc32)cc1 (stereo not given) -5.57%
Cc1ccccc1-c1ccc(Nc2ccc(C(=O)N3CCOCC3)cc2)nn1 -0.35%
CCCn1c(=NC(C)=O)c(C(=O)OCC)cc2c(=O)n3ccccc3nc21 -149%
CC(C)NS(=O)(=O)c1ccc(OCC(=O)Nc2ccc3c(c2)OCCO3)cc1 16.4%
CCC1CCCCN1CCNS(=O)(=O)c1ccc2c(c1)CCN2C(C)=O (stereo not given) 12.7%
CCOCCOC(=O)C1=C(C)N(C)C(=O)NC1c1ccccc1F (stereo not given) -0.79%
CSc1cccc(NC(=O)C2CCCN2S(=O)(=O)c2ccc3c(c2)CCC(=O)N3)c1 (stereo not given) 7.66%
CCOc1cccc(C(=O)Nc2cccnc2)c1 -6.37%
COc1ccc(C2CC(c3ccccc3)Nc3ncnn32)cc1 (stereo not given) 20.2%
O=C(c1ccccc1)c1ccc2nc(N3CCCCC3)c3nncn3c2c1 -3.17%
COc1ccc(OC)c2c(N)c(C#N)c(C(F)(F)C(F)(F)F)nc12 -8.11%
Cc1cnc(C(=O)OCC(=O)Nc2ccc(Cl)cc2Cl)cn1 -0.6%
O=C(NC1CCCC1)c1ccc(Br)s1 -2.98%
CC(C)CCNC(=O)CN(C(=O)Cn1nnc(-c2ccc(F)cc2)n1)C1CCCC1 12.4%
c1ccc(CSc2nnc(-c3ccco3)c(-c3ccco3)n2)cc1 10.8%
COc1ccc(CCNC(=O)CSc2nnc(CNC(=O)c3cccs3)o2)cc1OC 3.37%
Cc1ccc(C2CC(=O)NC(SCC(=O)OCc3ccccc3)=C2C#N)o1 (stereo not given) 1.51%
Cc1cc(NC(=O)c2cnn3cccnc23)n(-c2ccccc2)n1 1.38%
C=CCN1C(=O)C(O)(CC(=O)c2ccc(Cl)cc2)c2ccccc21 (stereo not given) 0.03%
CC(C)CCNC(=O)C1CCCN(S(=O)(=O)c2ccc(F)cc2)C1 (stereo not given) 9.49%
Cc1cc(C)c(C(=O)CN2C(=O)CCC2=O)cc1C 5.02%

From PubChem BioAssay AID460 (PCMD, 2006)
